Inconclusive results are not listed. A call without a number means that no potency is given here. Values without a mark were called inactive. Activity calls are given as the source filed them. Calls follow the shape of the dose curve; as a rule, active = well fitted curve in the direction sought with a large enough effect; inconclusive = small, poorly fitted or top-dose-only effect, or another doubt; inactive = no such curve, though single readings can be large; an effect the other way counts as inactive or inconclusive.
Tests used:
[1] = biological target: Rap guanine nucleotide exchange factor 3 (Homo sapiens) (UniProt O95398); test: Confirmatory qHTS for antagonist of cAMP-regulated guanine nucleotide exchange factor 3 (EPAC1) (AID 1645880); also: nearly all actives have a fitted effect of over 55% in size; also: potency is read from the fitted curve at half-maximal effect
Rap guanine nucleotide exchange factor 3 (Homo sapiens), sequence (O95398 whole entry, looked up): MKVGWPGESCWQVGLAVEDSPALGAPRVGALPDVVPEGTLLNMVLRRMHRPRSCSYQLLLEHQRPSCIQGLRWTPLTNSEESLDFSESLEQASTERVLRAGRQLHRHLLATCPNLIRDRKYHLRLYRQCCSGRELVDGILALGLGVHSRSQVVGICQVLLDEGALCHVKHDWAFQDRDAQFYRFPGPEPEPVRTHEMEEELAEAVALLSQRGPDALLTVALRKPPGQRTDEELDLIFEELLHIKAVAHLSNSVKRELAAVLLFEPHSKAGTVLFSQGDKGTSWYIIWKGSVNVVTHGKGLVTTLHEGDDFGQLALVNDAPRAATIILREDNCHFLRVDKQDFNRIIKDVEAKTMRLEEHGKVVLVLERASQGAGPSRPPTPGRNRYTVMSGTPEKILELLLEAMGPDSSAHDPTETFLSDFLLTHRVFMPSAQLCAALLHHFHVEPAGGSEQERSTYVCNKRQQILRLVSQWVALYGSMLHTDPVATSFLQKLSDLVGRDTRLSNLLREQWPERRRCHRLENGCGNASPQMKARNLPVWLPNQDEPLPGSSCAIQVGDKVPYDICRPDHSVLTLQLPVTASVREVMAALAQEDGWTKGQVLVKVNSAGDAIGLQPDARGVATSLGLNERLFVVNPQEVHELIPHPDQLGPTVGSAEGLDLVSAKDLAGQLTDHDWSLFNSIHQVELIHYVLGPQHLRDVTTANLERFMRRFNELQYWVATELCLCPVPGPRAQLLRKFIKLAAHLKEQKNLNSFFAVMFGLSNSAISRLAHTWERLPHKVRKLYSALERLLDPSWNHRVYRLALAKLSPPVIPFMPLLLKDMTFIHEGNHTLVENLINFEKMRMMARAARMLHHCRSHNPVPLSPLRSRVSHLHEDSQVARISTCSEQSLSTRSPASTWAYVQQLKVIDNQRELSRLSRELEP
In short: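 Nucleotide exchange uses 100 nM EPAC1, 250 nM RAP1B-BODIPY-GDP and 50 uM GDP, with compounds in a concentration-titration series. After 5 min at room temperature, fluorescence (480 nm ex/540 nm em) is read every 5 min for 30 min. Data are normalized to control ATA and DMSO.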

[2] = biological target: Rap guanine nucleotide exchange factor 3 (Homo sapiens) (UniProt O95398); test: Confirmatory qHTS for agonist of cAMP-regulated guanine nucleotide exchange factor 3 (EPAC1) (AID 1645881); also: nearly all actives have a fitted effect of over 75% in size; also: potency is read from the fitted curve at half-maximal effect;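 as to activation: EPAC1 catalysed release of BODIPY-GDP from Rap1B seen as fluorescence loss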
[3] = biological target: Rap guanine nucleotide exchange factor 4 (Homo sapiens) (UniProt Q8WZA2); test: Confirmatory qHTS for agonist of cAMP-regulated guanine nucleotide exchange factor 4 (EPAC2) (AID 1645884);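 also: nucleotide exchange releases bodipy-GDP from Rap1 and this lowers its fluorescence; nearly all actives have a fitted effect of over 65% in size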; also: potency is read from the fitted curve at half-maximal effect
Rap guanine nucleotide exchange factor 4 (Homo sapiens), sequence (Q8WZA2 whole entry, looked up): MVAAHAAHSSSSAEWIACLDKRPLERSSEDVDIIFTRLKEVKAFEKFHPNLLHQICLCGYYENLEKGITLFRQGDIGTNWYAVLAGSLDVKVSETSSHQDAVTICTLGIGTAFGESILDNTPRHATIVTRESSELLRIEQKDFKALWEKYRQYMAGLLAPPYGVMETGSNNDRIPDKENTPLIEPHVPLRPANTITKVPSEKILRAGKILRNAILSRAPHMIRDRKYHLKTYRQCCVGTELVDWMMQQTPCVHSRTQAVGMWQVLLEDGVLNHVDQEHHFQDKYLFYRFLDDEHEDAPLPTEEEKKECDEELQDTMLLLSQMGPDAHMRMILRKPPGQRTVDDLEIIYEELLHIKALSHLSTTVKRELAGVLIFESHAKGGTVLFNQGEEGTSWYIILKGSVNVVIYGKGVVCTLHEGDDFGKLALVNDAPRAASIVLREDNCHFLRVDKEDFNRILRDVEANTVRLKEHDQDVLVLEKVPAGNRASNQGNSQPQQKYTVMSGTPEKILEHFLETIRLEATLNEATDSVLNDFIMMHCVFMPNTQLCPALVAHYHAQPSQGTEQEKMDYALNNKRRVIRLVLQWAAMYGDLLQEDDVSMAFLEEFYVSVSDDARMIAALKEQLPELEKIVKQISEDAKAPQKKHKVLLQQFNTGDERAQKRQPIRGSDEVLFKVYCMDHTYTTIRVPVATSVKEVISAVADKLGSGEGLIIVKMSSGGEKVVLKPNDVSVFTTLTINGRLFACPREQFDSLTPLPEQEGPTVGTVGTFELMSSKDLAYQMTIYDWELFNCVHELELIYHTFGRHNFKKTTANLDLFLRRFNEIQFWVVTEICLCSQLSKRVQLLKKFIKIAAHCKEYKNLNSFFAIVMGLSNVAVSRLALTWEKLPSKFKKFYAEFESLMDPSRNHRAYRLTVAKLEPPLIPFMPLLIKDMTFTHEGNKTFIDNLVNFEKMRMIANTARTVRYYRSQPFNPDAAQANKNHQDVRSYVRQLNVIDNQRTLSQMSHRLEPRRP

[4] = biological target: Rap guanine nucleotide exchange factor 4 (Homo sapiens) (UniProt Q8WZA2); test: Confirmatory qHTS for antagonist of cAMP-regulated guanine nucleotide exchange factor 4 (EPAC2) (AID 1645885); also: nearly all actives have a fitted effect of over 25% in size; also: potency is read from the fitted curve at half-maximal effect
[5] = biological target: Rap guanine nucleotide exchange factor 3 (Homo sapiens) (UniProt O95398); test: Counterscreen qHTS for antagonist of cAMP-regulated guanine nucleotide exchange factor 3 (EPAC1) (AID 1645888);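 also: fluorescence loss as bound BODIPY-GDP is released from Rap1B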
In short: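 Measured: fluorescence of BODIPY-GDP bound to Rap1B, which falls as exchange proceeds. Conditions include 50 uM competing GDP, 5 and 30 min reads, and a later cAMP challenge for antagonist detection.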

Structure (SMILES) | Potency [1] | Potency [2] | Potency [3] | Potency [4] | Potency [5] | activation [3] | activity change, negative = inhibition [5] | outcome [4]
Cc1cc(N)c2cc(NC(=O)/C=C/c3ccccc3Cl)ccc2n1 | 37.9 µM (active) | 100 µM (active) | 56.2 µM (active) | inactive | inactive | – | – | –
O=C(NCc1ccccc1)c1ccc2nc(-c3ccco3)c(-c3ccco3)nc2c1 | 16.9 µM (active) | inactive | inactive | inactive | inactive | – | – | –
O=c1oc(-c2ccccc2NS(=O)(=O)c2ccccc2)nc2ccccc12 | inactive | inactive | – | inactive | – | 2.35% [at 17.1 µM, percent relative to cAMP agonist control] | 2.74% [at 30.8 µM] | –
CC1=CC2=NC(=O)/C(=C\c3cccn3CCOc3ccc(C)c(C)c3)C(=N)N2O1 | inactive | inactive | inactive | inactive | inactive | – | – | –
CCCCN1C(=O)C(CC(=O)NC2CCCCC2)CC(C(=O)N2CCCCCC2)=C1C (stereo not given) | inactive | inactive | – | inactive | – | 8.48% [at 17.1 µM, percent relative to cAMP agonist control] | -2.29% [at 30.8 µM] | –
COc1ccc(N2CCN(C(c3ccccc3F)c3sc4nc(-c5ccco5)nn4c3O)CC2)cc1 (stereo not given) | inactive | inactive | inactive | inactive | inactive | – | – | –
COC(=O)c1ccccc1NC1=C/C(=N\S(=O)(=O)c2ccc(C(=O)O)cc2)c2ccccc2C1=O | 22.4 µM (active) | inactive | – | inactive | – | 7.9% [at 17.1 µM, percent relative to cAMP agonist control] | 14.1% [at 30.8 µM] | –
CCc1nn2c(-c3ccccc3OC)ccnc2c1-c1ccccc1 | inactive | inactive | inactive | – | inactive | – | – | inactive [at 12.7 µM]
N#CC(=Cc1ccc(-c2ccccc2)cc1)C(=O)c1ccccc1 | 39.8 µM (active) | inactive | – | inactive | – | 0.543% [at 17.1 µM, percent relative to cAMP agonist control] | -16.6% [at 30.8 µM] | –
Cc1ccc2nc(NC(=O)CSc3nc(=O)n(CCCN(C)C)c4c3CCC4)sc2c1 | inactive | inactive | – | inactive | – | 2.81% [at 17.1 µM, percent relative to cAMP agonist control] | -5.22% [at 30.8 µM] | –
COc1ccc(S(=O)(=O)N2CCOC23CCN(S(=O)(=O)c2cc(F)ccc2F)CC3)cc1 | inactive | inactive | – | inactive | – | 4.71% [at 17.1 µM, percent relative to cAMP agonist control] | -8.89% [at 30.8 µM] | –
Cc1ccc2nc(N3C(=O)C(O)=C(C(=O)c4ccc(C)o4)C3c3cccc(O)c3)sc2c1 (stereo not given) | 37.9 µM (active) | inactive | inactive | inactive | inactive | – | – | –
CCOC(=O)C1=C(C)Nc2nnnn2C1c1ccc(OC)c(Br)c1 (stereo not given) | inactive | inactive | – | inactive | – | 8.47% [at 17.1 µM, percent relative to cAMP agonist control] | 1.39% [at 30.8 µM] | –
CCOC(=O)c1ccccc1-c1csc(NS(=O)(=O)c2ccc(Cl)cc2)n1 | 31.6 µM (active) | inactive | – | inactive | – | 4% [at 17.1 µM, percent relative to cAMP agonist control] | -28.7% [at 30.8 µM] | –
O=C1c2cc(O)c(O)cc2OC(c2ccc(O)c(O)c2)C1O (stereo not given) | 42.6 µM (active) | inactive | inactive | inactive | inactive | – | – | –
CCOC(=O)Cc1nn(Cc2ccccc2)c(=O)c2ccccc12 | inactive | inactive | inactive | inactive | inactive | – | – | –
O=C1NC(=O)C2(CCC(C(=O)O)C2)N1 (stereo not given) | inactive | inactive | – | inactive | – | 11.7% [at 17.1 µM, percent relative to cAMP agonist control] | 14.4% [at 30.8 µM] | –
CC1=C(C(=O)OC2CCCC2)C(c2c(Cl)cccc2Cl)CC(=O)N1 (stereo not given) | inactive | inactive | inactive | inactive | inactive | – | – | –
CCCCn1c(N)c(N(CCC(C)C)C(=O)Cc2ccc(S(=O)(=O)N3CCOCC3)s2)c(=O)[nH]c1=O | inactive | inactive | inactive | inactive | inactive | – | – | –
Cn1c(SCc2c(Cl)cccc2Cl)nnc1-c1ccc2nonc2c1 | inactive | inactive | – | inactive | – | 10.1% [at 17.1 µM, percent relative to cAMP agonist control] | -10.9% [at 30.8 µM] | –

Structure (SMILES) | Potency [1] | Potency [2] | Potency [3] | Potency [4] | Potency [5] | activation [3] | activity change, negative = inhibition [5] | outcome [4]
CCOC(=O)C1=C(CSc2nc3ccccc3s2)NC(=O)NC1c1ccc(OC)cc1 (stereo not given) | inactive | inactive | inactive | – | inactive | – | – | inactive; activator; fitted 0.12 uM [at 12.7 µM]
COc1cc(O)cc(O)c1C(=O)/C=C/c1ccccc1 | 67.5 µM (active) | inactive | inactive | inactive | inactive | – | – | –
Cc1cc(Nc2ccccc2)n(-c2nc3ccccc3[nH]2)n1 | inactive | inactive | – | inactive | – | 5.09% [at 17.1 µM, percent relative to cAMP agonist control] | -0.198% [at 30.8 µM] | –
CCCN(CC(=O)Nc1ccccc1C)C(=O)C1CCN(S(=O)(=O)c2ccccc2C(F)(F)F)CC1 | inactive | inactive | inactive | inactive | inactive | – | – | –
O=C(Nc1cccc(Cl)c1)N(Cc1nc2ccccc2c(=O)[nH]1)Cc1cccs1 | inactive | inactive | – | inactive | – | 5.3% [at 17.1 µM, percent relative to cAMP agonist control] | 2.45% [at 30.8 µM] | –
CO/N=C/c1ccc(Sc2ccccc2)c([N+](=O)[O-])c1 | inactive | inactive | – | inactive | – | 6.03% [at 17.1 µM, percent relative to cAMP agonist control] | -14.9% [at 30.8 µM] | –
COc1ccc(S(=O)(=O)N2CCC[C@H]2C(=O)N2CCC[C@H]2C(=O)N[C@@H](C)c2ccccc2)cc1C | inactive | inactive | – | inactive | – | 1.42% [at 17.1 µM, percent relative to cAMP agonist control] | 6.49% [at 30.8 µM] | –
COc1ccc(NC(=O)COc2ccccc2C#N)c(S(=O)(=O)N2CCCCC2)c1 | inactive | inactive | inactive | inactive | inactive | – | – | –
COC(=O)c1c(SC)nc2ccccc2c1OCc1ccccc1C | inactive | inactive | inactive | inactive | inactive | – | – | –
Cc1ccc(-c2cc3ccccc3nc2N2CCOCC2)cc1 | inactive | inactive | inactive | inactive | inactive | – | – | –
COc1ccc(/C=N/Nc2ccc(C(=O)O)cc2)cc1Br | inactive | inactive | inactive | inactive | inactive | – | – | –
Cc1cccc(N=C2NC(=O)/C(=C/C=C/c3ccco3)S2)c1C | 9.53 µM (active) | inactive | inactive | inactive | inactive | – | – | –
O=C(O)CN1C(=O)/C(=C\c2cc(Br)ccc2OCc2ccccc2F)SC1=S | 35.5 µM (active) | inactive | – | inactive | – | 4.56% [at 17.1 µM, percent relative to cAMP agonist control] | 18.9% [at 30.8 µM] | –
OCc1cccc(-c2cnc3c(Nc4cccc(OC(F)(F)C(F)F)c4)nccn23)c1 | inactive | inactive | – | inactive | – | -0.754% [at 17.1 µM, percent relative to cAMP agonist control] | 9.1% [at 30.8 µM] | –
COCCCN1C(=O)C(CC(=O)NCc2cccc3ccccc23)CC(C(=O)N2CCCCCC2)=C1C (stereo not given) | inactive | inactive | inactive | inactive | inactive | – | – | –
CC(/C=C1\SC(=S)N(NS(=O)(=O)c2ccc(C)cc2)C1=O)=C\c1ccccc1 | 26.9 µM (active) | inactive | inactive | 47.8 µM (active) | inactive | – | – | –
CC(C)C1CC2=C(C(=O)OC(C)(C)O2)C(c2ccc(F)cc2)O1 (stereo not given) | inactive | inactive | – | inactive | – | 4.14% [at 17.1 µM, percent relative to cAMP agonist control] | -3.34% [at 30.8 µM] | –
Cc1cc2oc(=O)c3c(c2cc1OC(=O)c1ccco1)CCCC3 | inactive | inactive | inactive | inactive | inactive | – | – | –
COc1ccc(NC(=O)c2ccc3c(SCC(=O)O)c4c(nc3c2)CCCC4)c(OC)c1 | 75.7 µM (active) | inactive | inactive | inactive | inactive | – | – | –

— PubChem BioAssay (NCATS)
